Compound activity: PubChem BioAssay, several laboratories
Rows were chosen to be rich in hits. Some 1.7% of all compounds tested hit in one or more screens of this group.
MRP resist rev: MRP-mediated drug resistance reversal. H69AR cells + 2 uM doxorubicin, CellTiter-Glo, 72 h. differential viability (reversal), % at 10 µM. 0.04% of 85,000 active. AID 602;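 active means viability drop by adding the cancer drug above about 55%, with treated viability meeting a 40% cutoff, limit read from the data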;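 further: viability without doxorubicin minus viability with 2 µM doxorubicin for each compound; larger differential means the compound sensitizes cells more to doxorubicin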
S1P2 agonist: S1P2 (human) receptor agonism | 0.46% of 97,000 active | S1P2-expressing cell line, agonist reporter read-out | activation, % at 4.5 µM | AID 729; in the data active means activation above about 16%;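 further: 0% = vehicle low control and 100% = maximal reference agonist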
Target sequence (O95136 whole entry, looked up): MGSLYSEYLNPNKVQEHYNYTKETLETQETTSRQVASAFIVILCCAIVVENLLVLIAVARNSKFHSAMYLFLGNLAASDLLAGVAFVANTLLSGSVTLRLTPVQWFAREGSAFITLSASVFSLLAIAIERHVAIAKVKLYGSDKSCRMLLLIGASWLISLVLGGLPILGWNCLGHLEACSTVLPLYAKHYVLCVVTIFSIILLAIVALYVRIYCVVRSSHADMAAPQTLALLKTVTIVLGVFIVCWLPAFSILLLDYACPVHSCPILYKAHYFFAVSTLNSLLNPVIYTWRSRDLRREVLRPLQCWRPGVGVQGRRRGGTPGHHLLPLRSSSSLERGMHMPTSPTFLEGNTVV
MRP-1 activ: activates MRP-1; AID 799; 0.61% of 140,000 active; H69AR cells + doxorubicin, viability rescue, CellTiter-Glo; viability increase, % at 10 µM;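 active means viability gain under doxorubicin at or above a set limit, the compound median plus 3 SD, cut at about 4.7% in these data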;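 further: MRP-1 overexpressing cells given doxorubicin 25 µM after compound pretreatment; 18-22 h compound pretreatment then 72 h with doxorubicin before readout; 0% = doxorubicin-only wells and 100% = vehicle-treated cells without doxorubicin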
GALR2 agonist: activates the human galanin receptor 2; O43603; GALR2-expressing cells, agonist activation read-out; activation, % (no concentration beside the values); 0.48% of 140,000 active; in the data active means activation above about 5%, passing the limit was not always enough;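 further: 0% = vehicle buffer wells and 100% = reference agonist at full effect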
GALR2 antag: antagonists of human galanin receptor 2 (GALR2); O43603; GALR2-expressing cells, antagonist mode; inhibition, % at 4 µM; 0.39% of 140,000 active; AID 828; in the data active means inhibition above about 27%;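 further: cells stimulated with galanin 1-16 at roughly its EC80; 0% = agonist challenge control and 100% = basal control without agonist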
S1P2 blocker: blocks the human S1P2 receptor; O95136; 0.21% of 97,000 active; inhibition, % at 5 µM; cell-based S1P2 antagonist assay, inhibition at 5 uM; in the data active means inhibition above about 45%;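 further: CRE beta-lactamase reporter cells expressing human S1P2 stimulated with S1P; 0% = agonist at EC80 alone and 100% = agonist plus reference antagonist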
* = called active by the depositor.

Screening COc1cccc(Nc2ncc(C(=O)O)c3ccccc23)c1 returned MRP resist rev 0, S1P2 agonist -5, MRP-1 activ 5.1*, GALR2 agonist -1, GALR2 antag 0 and S1P2 blocker -3.
Screening O=C(/C=C/c1cc([N+](=O)[O-])ccc1OC(F)F)Nc1cccc(OC(F)F)c1 returned MRP-1 activ 2, GALR2 agonist -2 and GALR2 antag 19.
`O=C(Nc1ccc2nc(-c3ccco3)c(-c3ccco3)nc2c1)NC1CC1` gave MRP resist rev -29, S1P2 agonist -2, MRP-1 activ -3, GALR2 agonist -1, GALR2 antag 7 and S1P2 blocker -28.
`CC1=NN(C(=O)c2ccc(Cn3ccc([N+](=O)[O-])n3)cc2)C(O)(C(F)(F)F)C1` (configuration not stated) gave MRP-1 activ -2, GALR2 agonist 0 and GALR2 antag -2.
`CCc1nc(SCc2cccnc2)c2c(=O)n(C)c(=O)n(C)c2n1` gave MRP resist rev 4, S1P2 agonist 17*, MRP-1 activ -2, GALR2 agonist -1, GALR2 antag -2 and S1P2 blocker -40.
CC(C)(C)c1ccc(-c2nc(-c3ccncc3)no2)cc1 was read as MRP resist rev 9, S1P2 agonist 3, MRP-1 activ 6.2*, GALR2 agonist -2, GALR2 antag -6 and S1P2 blocker 8.
CCOc1ccc(S(=O)(=O)N2CCN(C(=O)c3cc4c(s3)CCCC4)CC2)cc1 was read as MRP-1 activ -4, GALR2 agonist -1 and GALR2 antag 4.
For COc1ccc2nc(Nc3nc4cc5c(cc4s3)OCO5)sc2c1 the results were MRP-1 activ -3, GALR2 agonist 6.8* and GALR2 antag -6.
`Cc1ccc(C)c(N2CCN(C(=O)Cc3ccc(-n4c(=O)[nH]c5ccsc5c4=O)cc3)CC2)c1` gave MRP-1 activ 9.6*, GALR2 agonist 1 and GALR2 antag 11.
`CC(C)C1N=C2c3ccccc3N=C(SCc3cc(=O)n4cc(Cl)ccc4n3)N2C1=O` (configuration not stated) gave MRP resist rev -5, S1P2 agonist 25*, MRP-1 activ -4, GALR2 agonist 0, GALR2 antag -9 and S1P2 blocker -34.
Screening CC(C)(C)c1ccccc1OCC(=O)Nc1ncn[nH]1 returned MRP resist rev -4, S1P2 agonist -6, MRP-1 activ 2, GALR2 agonist 1, GALR2 antag -10 and S1P2 blocker -8.
For N=c1c(C(=O)NC2CCCC2)cc2c(=O)n3ccccc3nc2n1C1CCCC1 the results were MRP resist rev 36, S1P2 agonist 6, MRP-1 activ -4, GALR2 agonist 3, GALR2 antag -9 and S1P2 blocker -11.
For COc1ccccc1C1CN(c2ccccc2)N=C1c1cccs1 (configuration not stated) the results were MRP resist rev 4, S1P2 agonist 33*, MRP-1 activ -3, GALR2 agonist 61*, GALR2 antag -2 and S1P2 blocker -32.
Screening O=C(NC1CCCC1)C(c1ccsc1)N(CCc1ccccc1)C(=O)Cc1cccs1 (configuration not stated) returned MRP-1 activ -2, GALR2 agonist 6.0* and GALR2 antag 4.
`CCOC(=O)c1c(NC(=O)CSc2ncn[nH]2)sc(C)c1C` gave MRP resist rev 5, S1P2 agonist -4, MRP-1 activ 15*, GALR2 agonist 0, GALR2 antag -1 and S1P2 blocker -10.
`Cc1cccc(C(=O)NC2CC3CCCC(C2)N3C(=O)NC2CCCCC2)c1` (configuration not stated) gave S1P2 agonist 66*, MRP-1 activ -2, GALR2 agonist -2, GALR2 antag 6 and S1P2 blocker -8.
Screening COc1ccc(C2Nc3ccccc3C(=O)N2c2ccccc2)cc1CSc1ccccn1 (configuration not stated) returned MRP-1 activ 0, GALR2 agonist -1 and GALR2 antag 8.
Screening CCOC(=O)c1cc(-c2ccccc2)sc1NC(=O)C(C)Sc1nnc(C)s1 (configuration not stated) returned MRP-1 activ 9.2*, GALR2 agonist 0 and GALR2 antag -1.
CCOC(=O)CN1C(=O)C(C)(C)Oc2ccc(C(=O)Nc3ccccc3OC)cc21 was read as MRP resist rev -6, S1P2 agonist -7, MRP-1 activ 5.3*, GALR2 agonist -1, GALR2 antag 9 and S1P2 blocker 10.
For COc1ccc(CN=C2NC(=O)CC(C(=O)Nc3ccc(F)cc3)S2)cc1 (configuration not stated) the results were MRP-1 activ 6.7*, GALR2 agonist 0 and GALR2 antag -2.
Screening CC(C)Oc1ccc(CSC(=N)N)cc1 returned S1P2 agonist -4, MRP-1 activ 7.9*, GALR2 agonist -2, GALR2 antag -2 and S1P2 blocker 27.
`C=CCSC1=N/C(=C/c2ccsc2)C(=O)N1c1ccccc1` gave MRP-1 activ -2, GALR2 agonist 0 and GALR2 antag -4.
Screening Clc1ccc(OCCSc2ncccn2)c2ccccc12 returned MRP resist rev 2, S1P2 agonist -3, MRP-1 activ 5.0*, GALR2 agonist -3, GALR2 antag -5 and S1P2 blocker -5.
`Cc1cc(C(=O)CN2C(=O)CCC2=O)c(C)n1Cc1ccccc1` gave MRP resist rev -18, S1P2 agonist 150*, MRP-1 activ -1, GALR2 agonist 0, GALR2 antag -11 and S1P2 blocker -41.
For CC(C)(C)c1ccc(CS(=O)CC(O)CO)cc1 (configuration not stated) the results were MRP-1 activ 1, GALR2 agonist -1 and GALR2 antag -4.
O=C1c2cccc(OCc3ccc(F)cc3)c2CCN1Cc1ccc(F)cc1 was read as MRP-1 activ 5.6*, GALR2 agonist -1 and GALR2 antag 4.
Screening O=C(CC1SC(=O)N(Cc2ccccc2)C1=O)Nc1nccs1 (configuration not stated) returned MRP-1 activ 12*, GALR2 agonist -1 and GALR2 antag 4.
For COc1ccc(NC(=O)c2c(F)cccc2F)cc1S(=O)(=O)Nc1ccc(Br)cc1 the results were MRP-1 activ 6.3*, GALR2 agonist 0 and GALR2 antag 7.
For CC(C)N(N=Nc1ccc([N+](=O)[O-])cc1)C(C)C the results were MRP-1 activ 4.7*, GALR2 agonist 0 and GALR2 antag -7.
Cc1sc(N2C(=O)C3C4C=CC(C4)C3C2=O)c(C#N)c1C (configuration not stated) was read as MRP-1 activ -1, GALR2 agonist 0 and GALR2 antag 0.
